Holding throughout (experiment): glycan array binding signal (z-score within array); higher = stronger binding
Holding throughout (details): glycan notation: IUPAC condensed, linker removed

One test has as its target GalNAc(a1-3)GalNAc. The method, boiled down: (§1)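 Glycan array data came from 3228 arrays in the Consortium for Functional Glycomics database, and only arrays with an available protein sequence were kept. Glycan names were put into IUPAC-condensed notation, and columns mapping to the same glycan were averaged. The binding signal is a within-array Z-score, averaged across arrays of one protein sequence run at different concentrations or buffers and across linkers. A negative Z-score can be read as non-binding.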

Another test addresses GalNAc(b1-4)GlcNAc6S. The method, boiled down:
as §1

In test [1] the target is Glc(a1-6)Glc(a1-6)Glc(a1-6)Glc. The method, boiled down:
as §1

Test [2] deals with GlcA3S(b1-3)Gal(b1-4)GlcNAc(b1-2)Man. The gist of the method:
as §1

In test [3] the target is GlcNAc(a1-4)Gal(b1-4)GlcNAc(b1-3)Gal(b1-4)Glc. The method, boiled down: as §1
The target of test [4] is GlcNAc(b1-2)[GlcNAc(b1-6)]Man(a1-6)[GlcNAc(b1-2)Man(a1-3)]Man(b1-4)GlcNAc(b1-4)GlcNAc. The gist of the method:
as §1

Test [5] addresses GlcNAc(b1-3)Gal(b1-4)GlcNAc(b1-3)Gal(b1-4)GlcNAc(b1-2)[GlcNAc(b1-3)Gal(b1-4)GlcNAc(b1-3)Gal(b1-4)GlcNAc(b1-6)]Man(a1-6)[GlcNAc(b1-3)Gal(b1-4)GlcNAc(b1-3)Gal(b1-4)GlcNAc(b1-2)Man(a1-3)]Man(b1-4)GlcNAc(b1-4)[Fuc(a1-6)]GlcNAc. The method, boiled down: as §1
Test [6] concerns the target GlcNAc(b1-3)Gal(b1-4)GlcNAc(b1-3)Gal(b1-4)GlcNAc(b1-3)Gal(b1-4)GlcNAc(b1-2)Man(a1-3)[GlcNAc(b1-3)Gal(b1-4)GlcNAc(b1-3)Gal(b1-4)GlcNAc(b1-3)Gal(b1-4)GlcNAc(b1-2)Man(a1-6)]Man(b1-4)GlcNAc(b1-4)[Fuc(a1-6)]GlcNAc. The method, boiled down: as §1
The target of test [7] is GlcNAc6S(b1-3)Gal(b1-4)GlcNAc. The gist of the method:
as §1

In test [8] the target is Neu5Ac(a2-3)Gal(b1-3)GlcNAc(b1-3)Gal(b1-3)GlcNAc. The gist of the method:
as §1

Test [9] deals with Neu5Ac(a2-3)Gal(b1-3)GlcNAc(b1-3)Gal(b1-4)GlcNAc. The method, boiled down: as §1
Test [10] has as its target Neu5Ac(a2-3)Gal(b1-3)GlcNAc6S. The method, boiled down:
as §1

Test [11] addresses Neu5Ac(a2-3)Gal(b1-3)[Fuc(a1-4)]GlcNAc(b1-3)Gal(b1-4)[Fuc(a1-3)]GlcNAc. The gist of the method: as §1
The target of test [12] is Neu5Ac(a2-3)[GalNAc(b1-4)]Gal(b1-4)Glc. The gist of the method: as §1
For test [13], the target named is Neu5Ac(a2-6)Gal(b1-4)GlcNAc(b1-2)Man(a1-6)Man(b1-4)GlcNAc(b1-4)GlcNAc. The gist of the method: as §1
The target of test [14] is Neu5Ac(a2-6)Gal(b1-4)GlcNAc(b1-2)Man(a1-6)[Gal(b1-4)GlcNAc(b1-2)Man(a1-3)]Man(b1-4)GlcNAc(b1-4)GlcNAc. The method, boiled down: as §1
Test [15] addresses Neu5Ac(a2-6)Gal(b1-4)GlcNAc(b1-2)[Neu5Ac(a2-6)Gal(b1-4)GlcNAc(b1-4)]Man(a1-3)[GlcNAc(b1-4)][Neu5Ac(a2-6)Gal(b1-4)GlcNAc(b1-2)[Neu5Ac(a2-6)Gal(b1-4)GlcNAc(b1-6)]Man(a1-6)]Man(b1-4)GlcNAc(b1-4)GlcNAc. The method, boiled down:
as §1

The target in test [16] is Neu5Ac(a2-6)GalNAc(b1-4)GlcNAc. The method, boiled down:
as §1

For test [17], the target named is Neu5Ac(a2-8)Neu5Ac(a2-3)[GalNAc(b1-4)]Gal(b1-4)Glc. The method, boiled down:
as §1

In test [18] the target is Neu5Ac(a2-8)Neu5Ac(a2-8)Neu5Ac(a2-3)Gal(b1-4)Glc. The gist of the method: as §1
The target of test [19] is Neu5Gc(a2-3)Gal(b1-4)GlcNAc(b1-3)Gal(b1-4)GlcNAc(b1-2)Man(a1-3)[Neu5Gc(a2-3)Gal(b1-4)GlcNAc(b1-3)Gal(b1-4)GlcNAc(b1-2)Man(a1-6)]Man(b1-4)GlcNAc(b1-4)GlcNAc. The gist of the method: as §1

Many of the other results were omitted from the sample, so the strongest signals are more common in it than they were.

B1: GS7807F-bth-514-18-514 (Bacteroides thetaiotaomicron) (protein)
chain: AGSCTGNFEEYNTNQFQIHEADPSTLMKSMIETIVNIQQNDSQMMDQMVGQLGGYLTCANVWSGTNFGTFNQSDAWNAGPWNTNFEKIYGNFFQIQEATNESGHYYAFARMIRAITMLRVADCYGPMPYSQVKKGNFYVAYDTEEQVYKNIMEDFASAANVLYNYYKDTNGNAPLASNDPVFSGNYANWARLANSMRLRVAIRISTAYPEMAKENAEAAASHEAGLIEANNDNAMMDCGSQTNPYQLAAVSWGDLRVNANIVDYMNGYGDPRMSKYFNHSTFTGHTQEYVGMRSGEDGFAKSDVAGYSIPAITGTSKLLVFCAAETAFLRAEGKLKNWSVGNKSAKEYYEEGIKLSMEQYGTTMPDNYLTNTEKPTVSHNNDPRGHAYTISNTVAVAWNDNNEEENLQRIITQKWIANYPLGLEAWAEYRRTGYPELYPCIDNLSPSGVDSKRGMRRLRFPYTEVQNNHSNYQQGVSYLKNGGPDNEATDLSWGKTN
As for B1, the “glycan array binding signal (z-score)” value with GalNAc(a1-3)GalNAc is 0.13; with GalNAc(b1-4)GlcNAc6S it was 0.521; in [1], -0.652; in test [2], -0.771; in test [3], -0.587; in [4], -0.73. Also, the “glycan array binding signal (z-score)” value in test [5] was 0.581; in test [6] it was 3.26; in [7] it was 1.06; in [8], -0.891; in [9] it was -0.842; in test [10], -0.491. Further, the “glycan array binding signal (z-score)” value was 0.124 in [11]; -0.409 in [12]; 3.88 in test [13]; 3.49 in test [14]; 0.039 in [15]; -0.875 in test [16]. For the same molecule, the figures for the “glycan array binding signal (z-score)” value in test [17], in test [18] and in test [19] were 3.32, -0.82 and -0.775, respectively.

The values above are taken from the supplement of paper PMC8728848.
